{"source": "paper PMC8222333", "about": "“AsCas12a ultra nuclease facilitates the rapid generation of therapeutic cell medicines”", "binders": {"B1": {"name": "TAAA (dsDNA)", "DNA 1": "GCTATCTAGTGCTCAGTACGCACTGTAAAAGGAAACTTCTGGCAGGACCAGGTCATGAGATCGGAAGAGCACACGTCTGAACTCCAGTCA", "DNA 2": "TGACTGGAGTTCAGACGTGTGCTCTTCCGATCTCATGACCTGGTCCTGCCAGAAGTTTCCTTTTACAGTGCGTACTGAGCACTAGATAGC", "RNA": "AAUUUCUACUCUUGUAGAUAGGAAACUUCUGGCAGGACC"}, "B2": {"name": "TCAC (dsDNA)", "DNA 1": "GCTATCTAGTGCTCAGTACGCACTGTCACAGGAAACTTCTGGCAGGACCAGGTCATGAGATCGGAAGAGCACACGTCTGAACTCCAGTCA", "DNA 2": "TGACTGGAGTTCAGACGTGTGCTCTTCCGATCTCATGACCTGGTCCTGCCAGAAGTTTCCTGTGACAGTGCGTACTGAGCACTAGATAGC", "RNA": "AAUUUCUACUCUUGUAGAUAGGAAACUUCUGGCAGGACC"}, "B3": {"name": "TCCA (dsDNA)", "DNA 1": "GCTATCTAGTGCTCAGTACGCACTGTCCAAGGAAACTTCTGGCAGGACCAGGTCATGAGATCGGAAGAGCACACGTCTGAACTCCAGTCA", "DNA 2": "TGACTGGAGTTCAGACGTGTGCTCTTCCGATCTCATGACCTGGTCCTGCCAGAAGTTTCCTTGGACAGTGCGTACTGAGCACTAGATAGC", "RNA": "AAUUUCUACUCUUGUAGAUAGGAAACUUCUGGCAGGACC"}, "B4": {"name": "TCAA (dsDNA)", "DNA 1": "GCTATCTAGTGCTCAGTACGCACTGTCAAAGGAAACTTCTGGCAGGACCAGGTCATGAGATCGGAAGAGCACACGTCTGAACTCCAGTCA", "DNA 2": "TGACTGGAGTTCAGACGTGTGCTCTTCCGATCTCATGACCTGGTCCTGCCAGAAGTTTCCTTTGACAGTGCGTACTGAGCACTAGATAGC", "RNA": "AAUUUCUACUCUUGUAGAUAGGAAACUUCUGGCAGGACC"}, "B5": {"name": "TATT (dsDNA)", "DNA 1": "GCTATCTAGTGCTCAGTACGCACTGTATTAGGAAACTTCTGGCAGGACCAGGTCATGAGATCGGAAGAGCACACGTCTGAACTCCAGTCA", "DNA 2": "TGACTGGAGTTCAGACGTGTGCTCTTCCGATCTCATGACCTGGTCCTGCCAGAAGTTTCCTAATACAGTGCGTACTGAGCACTAGATAGC", "RNA": "AAUUUCUACUCUUGUAGAUAGGAAACUUCUGGCAGGACC"}, "B6": {"name": "TAGA (dsDNA)", "DNA 1": "GCTATCTAGTGCTCAGTACGCACTGTAGAAGGAAACTTCTGGCAGGACCAGGTCATGAGATCGGAAGAGCACACGTCTGAACTCCAGTCA", "DNA 2": "TGACTGGAGTTCAGACGTGTGCTCTTCCGATCTCATGACCTGGTCCTGCCAGAAGTTTCCTTCTACAGTGCGTACTGAGCACTAGATAGC", "RNA": "AAUUUCUACUCUUGUAGAUAGGAAACUUCUGGCAGGACC"}, "B7": {"name": "TCCG (dsDNA)", "DNA 1": "GCTATCTAGTGCTCAGTACGCACTGTCCGAGGAAACTTCTGGCAGGACCAGGTCATGAGATCGGAAGAGCACACGTCTGAACTCCAGTCA", "DNA 2": "TGACTGGAGTTCAGACGTGTGCTCTTCCGATCTCATGACCTGGTCCTGCCAGAAGTTTCCTCGGACAGTGCGTACTGAGCACTAGATAGC", "RNA": "AAUUUCUACUCUUGUAGAUAGGAAACUUCUGGCAGGACC"}, "B8": {"name": "TCCT (dsDNA)", "DNA 1": "GCTATCTAGTGCTCAGTACGCACTGTCCTAGGAAACTTCTGGCAGGACCAGGTCATGAGATCGGAAGAGCACACGTCTGAACTCCAGTCA", "DNA 2": "TGACTGGAGTTCAGACGTGTGCTCTTCCGATCTCATGACCTGGTCCTGCCAGAAGTTTCCTAGGACAGTGCGTACTGAGCACTAGATAGC", "RNA": "AAUUUCUACUCUUGUAGAUAGGAAACUUCUGGCAGGACC"}}}
{"target": "dAsCas12a Ultra (Acidaminococcus sp., UniProt U2UMQ6 1-1307, M537R;F870L;D908A;E993A;D1235A)", "experiment": "Spec-seq (native PAGE EMSA with sequencing of bound and unbound); 25 mM Tris-HCl pH 7.4, 150 mM KCl, 5 mM MgCl2, 10% glycerol, 1 mM DTT, 40 ng/uL salmon sperm DNA; 400 nM Cas12a, 480 nM crRNA, 50 nM library, 37 C 1 h; native PAGE at room temperature; high values mean tight binding", "details": "protein: recombinant", "units": {"binding signal": "lnKA"}}
{"binder": "B1", "binding signal": -8.83}
{"binder": "B2", "binding signal": -8.33}
{"binder": "B3", "binding signal": -7.24}
{"binder": "B4", "binding signal": -8.83}
{"binder": "B5", "binding signal": -8.42}
{"binder": "B6", "binding signal": -8.98}
{"binder": "B7", "binding signal": -7.52}
{"binder": "B8", "binding signal": -8.78}
{"target": "dAsCas12a S542R (Acidaminococcus sp., UniProt U2UMQ6 1-1307, S542R;D908A;E993A;D1235A)", "experiment": "Spec-seq (native PAGE EMSA with sequencing of bound and unbound); 25 mM Tris-HCl pH 7.4, 150 mM KCl, 5 mM MgCl2, 10% glycerol, 1 mM DTT, 40 ng/uL salmon sperm DNA; 400 nM Cas12a, 480 nM crRNA, 50 nM library, 37 C 1 h; native PAGE at room temperature; high values mean tight binding;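 note: relative affinity from the bound to unbound sequence frequency ratio in Spec-seq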", "details": "protein: recombinant", "units": {"binding signal": "lnKA"}}
{"binder": "B1", "binding signal": -8.25}
{"binder": "B2", "binding signal": -7.5}
{"binder": "B3", "binding signal": -3.52}
{"binder": "B4", "binding signal": -7.68}
{"binder": "B5", "binding signal": -7.99}
{"binder": "B6", "binding signal": -8.65}
{"binder": "B7", "binding signal": -3.6}
{"binder": "B8", "binding signal": -5.43}
{"target": "d-enCas12a (Acidaminococcus sp., UniProt U2UMQ6 1-1307, E174R;S542R;K548R;D908A;E993A;D1235A)", "experiment": "Spec-seq (native PAGE EMSA with sequencing of bound and unbound); 25 mM Tris-HCl pH 7.4, 150 mM KCl, 5 mM MgCl2, 10% glycerol, 1 mM DTT, 40 ng/uL salmon sperm DNA; 400 nM Cas12a, 480 nM crRNA, 50 nM library, 37 C 1 h; native PAGE at room temperature; high values mean tight binding;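 note: relative affinity from the bound to unbound sequence frequency ratio in Spec-seq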", "details": "protein: recombinant", "units": {"binding signal": "lnKA"}}
{"binder": "B1", "binding signal": -5.38}
{"binder": "B2", "binding signal": -5.3}
{"binder": "B3", "binding signal": -2.15}
{"binder": "B4", "binding signal": -5.65}
{"binder": "B5", "binding signal": -3.27}
{"binder": "B6", "binding signal": -5.31}
{"binder": "B7", "binding signal": -3.12}
{"binder": "B8", "binding signal": -3.98}
{"target": "d-enCas12a-Ultra (Acidaminococcus sp., UniProt U2UMQ6 1-1307, E174R;S542R;K548R;M537R;F870L;D908A;E993A;D1235A)", "experiment": "Spec-seq (native PAGE EMSA with sequencing of bound and unbound); 25 mM Tris-HCl pH 7.4, 150 mM KCl, 5 mM MgCl2, 10% glycerol, 1 mM DTT, 40 ng/uL salmon sperm DNA; 400 nM Cas12a, 480 nM crRNA, 50 nM library, 37 C 1 h; native PAGE at room temperature; high values mean tight binding;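 note: relative affinity from the bound to unbound sequence frequency ratio in Spec-seq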", "details": "protein: recombinant", "units": {"binding signal": "lnKA"}}
{"binder": "B1", "binding signal": -3.04}
{"binder": "B2", "binding signal": -3}
{"binder": "B3", "binding signal": -0.457}
{"binder": "B4", "binding signal": -3.39}
{"binder": "B5", "binding signal": -1.25}
{"binder": "B6", "binding signal": -3.33}
{"binder": "B7", "binding signal": -0.639}
{"binder": "B8", "binding signal": -0.951}
{"target": "dAsCas12a E174R (Acidaminococcus sp., UniProt U2UMQ6 1-1307, E174R;D908A;E993A;D1235A)", "experiment": "Spec-seq (native PAGE EMSA with sequencing of bound and unbound); 25 mM Tris-HCl pH 7.4, 150 mM KCl, 5 mM MgCl2, 10% glycerol, 1 mM DTT, 40 ng/uL salmon sperm DNA; 400 nM Cas12a, 480 nM crRNA, 50 nM library, 37 C 1 h; native PAGE at room temperature; high values mean tight binding;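 note: relative affinity from the bound to unbound sequence frequency ratio in Spec-seq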", "details": "protein: recombinant", "units": {"binding signal": "lnKA"}}
{"binder": "B3", "binding signal": -6.64}
{"binder": "B5", "binding signal": -8.04}
{"binder": "B7", "binding signal": -7.89}
{"binder": "B8", "binding signal": -8.39}
